Assay results reported in the supplement of paper PMC6555819.

Experiments:
Experiment in all cases: PBM binding z-score (relative to random genomic background probes); higher = stronger binding; sequences stand for … in GC…GCGATTGACAGCGTAGAATGAAGG
[1] = system: PPARg:RXRa IVT, anti-PPARg (NR concentration 270 nM, RXRa partner concentration 90 nM)
Summary of the method: (§1)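 Scanned fluorescence from custom Agilent 4×180K protein-binding microarrays was regression-normalized. Binding z-scores use random background probes as reference. Ligand-free nuclear receptor dimers were incubated on the arrays for 1 h and detected with antibodies against each partner (one per run).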

[2] = system: PPARg DBDmut:RXRa IVT, anti-PPARg (DBD mutation: PPARg1 K132A/R137A, NR concentration 270 nM, RXRa partner concentration 90 nM)
Summary of the method: as §1

[3] = system: PPARg DBDmut IVT, anti-PPARg (DBD mutation: PPARg1 K132A/R137A, NR concentration 270 nM)
Summary of the method: as §1

[4] = system: PPARg homodimer (NR concentration 180 nM)
Summary of the method: as §1

[5] = system: PXR homodimer (NR concentration 270 nM)
Summary of the method: as §1

[6] = system: RARa:RXR (NR concentration 270 nM, RXRa partner concentration 90 nM)
Summary of the method: as §1

[7] = system: RARa homodimer (NR concentration 270 nM)
Summary of the method: as §1

[8] = system: RARb homodimer (NR concentration 270 nM)
Summary of the method: as §1

[9] = system: RARb:RXRa (NR concentration 270 nM, RXRa partner concentration 90 nM)
Summary of the method: as §1

[10] = system: PXR:RXRa (NR concentration 270 nM, RXRa partner concentration 90 nM)
Summary of the method: as §1

Sequence	PBM binding z-score [1]	PBM binding z-score [2]	PBM binding z-score [3]	PBM binding z-score [4]	PBM binding z-score [5]	PBM binding z-score [6]	PBM binding z-score [7]	PBM binding z-score [8]	PBM binding z-score [9]	PBM binding z-score [10]
AGAACGAGGTCACGCTGAGTTGATAGCAGAGTAG	7.41	3.83	1.29	4.17	2.35	6.71	1.26	4.38		
ATATGTAGGTTAAAGGTCATTCAGGTTGGTTCGC	8.56	4.82	3.73	4.43	7.91		3.28	4.8	4.74	
CAAACTAGGTCAAGAGGTCAAAGTTCGCTTCCCG	8.83	3.82	5.91	10.9	5.01		4.53	5.71	5.51	
CCTGCTAGGTCAAAGGTCAGCTAAAGCAGCTCGC	7.37	3.16	2.19	7.33	0.666		3.79	4.91		
CGAACGAGGTCATCCAGGACAGTGAATACATTGA	6.11	3.53	2.68	4.36	9.68	6.05	1.86	4.1	5.11	
ACTTACGGGTCAACGAGGTCATAGCACGCGTATA	5.29	2.33	3.32	4.63	11.6	7.02	2.3	5.04	4.82	
CGTCTAAGGTCATAGGAGGTCAGTGAAGACAGAT	4.85	1.68	1.09	6.3	6.55		3.85	5.47	5.66	
CCTTACGGGTCACGTGGTTATAGCACGACGAGCG	4.93	0.819	-0.242	1.26	-0.028	4.4	0.132	3.47	4.49	
CGTCCAAGGTCTAGGTCAGTGAAAGAGACTCGAA	1.61	-1.11	-1.28	0.763	-0.179	0.514	0.0377	2.38	2.48	
TGTCAATGTTCAAAGGTAACGTAAGTATCCACAC	1.8	1.27	0.82	0.516	-0.115	0.48	-0.4	0.732	1.09	
TATACGGGGTCAAAGGCCAGAGTACGAATGTCGA	6.45	4.68	3.02	3.58	1.98		1.66	4.34	5.29	
CGTCCAAGGTCATAGAGGTCAGTGAATGCCGAGT	4.48	0.246	1.44	7.41	13.8		3.94	5.34	5.39	
CAAACCAGGTCAAGAGGTCAAAGTCCGCTTCCCG	6.81	3.85	3.15	8.14	3.35	8.42	3.47	5.59	5.6	
TCTAGTAGGTCAAAGGTCACACACTCGAAATGCG	9.26	6.06	3.11	7.45	2.56		5.05	5.5		
CAAACGAGGTCAAGGTCAAAGTCGGTTTGTGCCA	7.3	3.16	1.96	4.15	4.12		2.66	5.54		
CGTCCAAGGTCACAGAGGTCAGTGAATGCCGAGT	5.63	1.12	0.337	3.92	12.2	6.75	2.06	5.82		
CCTTAGGGGTCACGAGGTTATAGCACGACGAGCG	6.5	3.28	2.27	5.3	0.897		2.78	5.21		
CTACCAAGGTCAACAAGGTCGTTGATTACTATTC	4.74	1.26	1.4	4.44	12.6	6.63	3.35	5.25		
ATATGTAGGTCAAGGGTCATTCAGGTTGGTTCGC	9.34	5.02	3.68	4.44	2.53		1.72	5.1	5.35	
AGTCAAAGTTCATCTAGGTCACGTAAGATATGCT	6.09	1.86	2.18	4.77	13.9	6.05	2.4	5.12		

Sequence	PBM binding z-score [1]	PBM binding z-score [2]	PBM binding z-score [3]	PBM binding z-score [4]	PBM binding z-score [5]	PBM binding z-score [6]	PBM binding z-score [7]	PBM binding z-score [8]	PBM binding z-score [9]	PBM binding z-score [10]
CCTTAGGGGTCACTCCAGGTTATAGCATCGGAGT	5.37	2.85	0.901	3.42	0.789		1.3	4.71	5.36	
CGTCAAAGTTCAACTAAGGTTACGTAAAGCACGC	2.44	1.54	1.43	3.83	8.22	5.27	1.91	5.67	5.44	
GATACGGGGTCAAGGCCAGAGTACGCGTATTGAT	6.14	2.81	2.07	4.21	1.08		2.18	4.32	5.26	
CGTCCAAGGTCAAAGGTCATTGAAGAGATGACGG	6.27	2.57	0.832	5.55	4.59		5.35	5.63	6.2	
CAAACGAGGTCACCGGAAGGTCAAAGTCCGCATG	7.57	4.42	0.844	6.98	6.23		2.61	6.03		
CAAACTAGGTCACCGAAAGGTCAAAGTCCGCATG	9.24	8.36	7.3	9.63	3.23		4.75	5.37		
ATATGTAGGTTAGGGGTCATTCAGGTTGGTTCGC	7.13	1.75	2	5.22	6.76		2.76	4.47	3.82	
CAAACAAGGTCAAAGGTCAAAGTCGAGCCAACCA	7.85	4.28	4.16	7.37	4.12		6.18	5.66		
AATACGGGGTCATCGTAGGCCAGAGTACGCACAG	5.98	1.67	2.1	3.3	1.94		1.73	4.48	5.09	
CAAAATAGGTCACGAAAGGTCAAAGTCGAATGAC	8.54	5.84	4.87	10.7	3.21		7.69	5.79	6.03	
TCTAGTGGGTCAAAGGTCACACACTCGAAATGCG	8.52	2.65	1.71	4.18	1.74		2.97	5.22		
CCTTACGGGTCACGAGGTCATAGCACGACGAGCG	6.02	2.06	1.59	5.34	2.24		2.17	4.95	5.23	
CAAACAAGGTCACGAAAGGTCAAAGTCGAATGAC	7.11	3.1	3.53	8.44	7.51		5.3	6.14		
CGTCAAAGGTCAACTAAGGTAACGTAAAGCACGC	5.93	1.03	0.957	4.87	1.59	6.58	3.77	5.33		
TTACCAAGGTCAAAGGTCGTTGATGCACGCCTTG	6.12	2.16	2.19	4.12	2.27		1.08	4.89		
CCTACTGGGTCACGAAAGGTCATTGATTCAGTGA	8.65	1.64	2.22	4.41	2.09		2.35	5.9		
GCTTAAGGGTCAAAGGTTATAGCATGAATAGAAT	5.94	2.24	1.36	4.8	0.657		1.94	4.32		
CAAACGAGGTCACGAAAGGTCAAAGTCGAATGAC	7.7	2.28	3.02	7.67	9.37		5.09	6.1		
CCGAGTAGGTTACTAGGGGGCATTCAGTGCGAAT	4.9			1.47	6.49	2.34	0.177	2.16	1.92	4.21
